In PubChem BioAssay (Tox21):
Results filed as inconclusive are left out. Activity calls are given as the source filed them. Unless noted, the call rests on the fitted dose curve; in most records, active means well fitted curve in the direction sought with a large enough effect in the repeat runs; inconclusive means weak or mixed curves; inactive means no such curve, though single readings can be large; an effect the other way counts as inactive or inconclusive.

Columns and labels:
[1] = qHTS assay to identify small molecule agonists of the peroxisome proliferator-activated receptor delta (PPARd) signaling pathway - cell viability counter screen (AID 743211); further: nearly all actives have a fitted effect of over 55% in size
Summary of the method: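 Viability of GeneBLAzer PPARd UAS-bla HEK293H cells was assessed after 17 h compound incubation at 37C, using CellTiter-Glo reagent added after the reporter read and luminescence recorded 30 min later.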

[2] = target: Peroxisome proliferator-activated receptor delta (Homo sapiens) (UniProt Q03181); experiment: qHTS assay to identify small molecule agonists of the peroxisome proliferator-activated receptor delta (PPARd) signaling pathway (AID 743212; calls by dose curve)
Chain of Peroxisome proliferator-activated receptor delta (Homo sapiens) (Q03181 whole entry, looked up): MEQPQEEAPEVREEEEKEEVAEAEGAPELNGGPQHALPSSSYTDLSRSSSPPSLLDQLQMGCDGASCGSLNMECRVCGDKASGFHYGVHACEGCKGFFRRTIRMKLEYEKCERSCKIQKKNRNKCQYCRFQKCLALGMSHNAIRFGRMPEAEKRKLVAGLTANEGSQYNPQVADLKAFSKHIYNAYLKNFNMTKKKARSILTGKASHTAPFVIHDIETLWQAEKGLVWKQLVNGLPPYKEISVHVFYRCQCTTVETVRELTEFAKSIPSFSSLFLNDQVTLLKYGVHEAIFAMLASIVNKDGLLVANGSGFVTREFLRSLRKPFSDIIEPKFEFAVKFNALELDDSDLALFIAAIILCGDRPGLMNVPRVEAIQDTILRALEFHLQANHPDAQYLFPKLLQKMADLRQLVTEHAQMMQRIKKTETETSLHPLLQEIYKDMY
Summary of the method: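 Cells expressing a UAS-driven beta-lactamase reporter (PPARd-bla HEK293H) were given test compounds after a 5 h settle and kept at 37 C. Reporter activity was then measured as FRET fluorescence using LiveBLAzer B/G substrate.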

[3] = qHTS assay to identify small molecule antagonists of the peroxisome proliferator-activated receptor delta (PPARd) signaling pathway - cell viability counter screen (AID 743213); further: nearly all actives have a fitted effect of over 50% in size
Summary of the method: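 Same-well viability: cells pre-incubated 5 h, dosed with compound plus 300 nM L165041, kept 17 h at 37 C, FRET substrate 2 h RT, then CellTiter-Glo 30 min RT and luminescence.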

[4] = qHTS assay to identify small molecule agonists of the farnesoid-X-receptor (FXR) signaling pathway - cell viability counter screen (AID 743218); further: nearly all actives have a fitted effect of over 45% in size
Summary of the method: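 Viability counter screen in the same wells: CellTiter-Glo luminescence, 30 min room-temperature incubation, measured after the beta-lactamase read. Cells were GeneBLAzer FXR-UAS-bla HEK 293T, compound-treated 16 h at 37C.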

[5] = qHTS assay to identify small molecule antagonists of the farnesoid-X-receptor (FXR) signaling pathway - cell viability counter screen (AID 743221; active means well fitted cell-killing curve with a large enough effect in the repeat runs, not every such curve was filed as active; further: nearly all actives have a fitted effect of over 50% in size)
Summary of the method: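 Quantitative HTS of the Tox21 10K library run in parallel with the beta-lactamase reporter read. HEK 293T cells carrying a UAS-driven bla reporter got compound and 50 uM CDCA (final) for 16 h; ATP-based luminescence followed.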

[6] = target: Vitamin D3 receptor (Homo sapiens) (UniProt P11473); experiment: qHTS assay to identify small molecule agonists of the vitamin D receptor (VDR) signaling pathway (AID 743222; calls by dose curve)
Chain of Vitamin D3 receptor (Homo sapiens) (P11473 whole entry, looked up): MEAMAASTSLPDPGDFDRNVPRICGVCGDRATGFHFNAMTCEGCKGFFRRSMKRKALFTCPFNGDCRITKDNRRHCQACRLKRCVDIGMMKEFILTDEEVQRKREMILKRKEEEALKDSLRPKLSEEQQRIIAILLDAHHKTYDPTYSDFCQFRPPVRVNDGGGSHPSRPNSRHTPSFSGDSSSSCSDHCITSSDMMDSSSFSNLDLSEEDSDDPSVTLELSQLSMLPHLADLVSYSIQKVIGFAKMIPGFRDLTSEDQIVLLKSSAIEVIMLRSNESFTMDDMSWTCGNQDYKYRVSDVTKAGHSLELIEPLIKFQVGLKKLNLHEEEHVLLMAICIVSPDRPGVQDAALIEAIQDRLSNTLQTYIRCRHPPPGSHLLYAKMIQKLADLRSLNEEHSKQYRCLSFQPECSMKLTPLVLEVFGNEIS
Summary of the method: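 Agonist mode, beta-lactamase reporter: fluorescence from LiveBLAzer B/G FRET substrate (2 h, room temperature) read after 16 h compound treatment at 37 C of VDR-bla cells, which were pre-incubated 4 h after seeding.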

[7] = qHTS assay to identify small molecule agonists of the vitamin D receptor (VDR) signaling pathway - cell viability counter screen (AID 743224); further: series mostly up to about 63 µM; nearly all actives have a fitted effect of over 50% in size
Summary of the method: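 Counter screen run in the same wells as the VDR-bla reporter assay: CellTiter-Glo luminescence, 30 min at room temperature, after 16 h compound treatment at 37C of cells pre-plated for 4 h.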

[8] = qHTS assay to identify small molecule antagonists of the vitamin D receptor (VDR) signaling pathway - cell viability counter screen (AID 743225); further: nearly all actives have a fitted effect of over 50% in size
Summary of the method: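 Cells (VDR-UAS-bla HEK 293T) are plated, rested 4 h at 37C, dosed with compound and 3 nM final 1-alpha,25-dihydroxy vitamin D3, and incubated 16 h. Viability is taken from CellTiter-Glo luminescence in the reporter wells.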

[9] = qHTS assay to identify small molecule agonists of the NFkB signaling pathway (AID 1159509; active means well fitted curve in the direction sought with a large enough effect in the signal ratio in the repeat runs, not every such curve was filed as active; the % refers to the signal ratio; further: series mostly up to about 61 µM)
Summary of the method: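 Agonist activity was read as beta-lactamase-driven FRET change (460 and 530 nm emission, 405 nm excitation) following 1.5 hr substrate loading at room temperature. Beforehand, ME-180 NFkB-bla reporter cells were treated with compounds for 5 hr at 37 C.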

[10] = qHTS assay to identify small molecule agonists of the NFkB signaling pathway - cell viability counter screen (AID 1159515; calls by dose curve; further: series mostly up to about 61 µM; nearly all actives have a fitted effect of over 55% in size)
Summary of the method: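 Read by CellTiter-Glo luminescence (30 min, room temperature) in the wells also used for the beta-lactamase FRET read. ME-180 NFkB-bla cells at 2,000 per well were plated overnight, then exposed to compound for 5 hr at 37 C.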

[11] = qHTS assay to identify small molecule agonists of the endoplasmic reticulum stress response signaling pathway (AID 1159516; active means well fitted activation curve with a large enough effect in the signal ratio in the repeat runs, not every such curve was filed as active; the % refers to the signal ratio)
Summary of the method: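 Ratiometric FRET readout (405 nm excitation; 460 and 530 nm emission) of a beta-lactamase gene driven by the ER stress response element, after 2 hr substrate loading. HeLa ESRE-bla cells were seeded overnight and treated with compounds for only 5 hr at 37 C.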

[12] = qHTS assay to identify small molecule agonists of the endoplasmic reticulum stress response signaling pathway - cell viability counter screen (AID 1159517; calls by dose curve)
Summary of the method: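 Cpd-treated ESRE-bla HeLa (5 hr, 37 C) → LiveBLAzer 2 hr RT → CellTiter-Glo 30 min RT → luminescence.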

[13] = qHTS assay to identify small molecule antagonists of the retinoid-related orphan receptor gamma (ROR-gamma) signaling pathway - cell viability counter screen (AID 1159520); further: nearly all actives have a fitted effect of over 50% in size
Summary of the method: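 Tet-on ROR gamma CHO cells (1,000/well) were plated 4 hr, given compounds in DMSO for 2 hr at 37 C, then induced with 1 uM final doxycycline for 16 hr. Viability was read as ATP by CellTiter-Glo luminescence after 30 min.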

[14] = target: Nuclear receptor ROR-gamma (Homo sapiens) (UniProt P51449); experiment: qHTS assay to identify small molecule antagonists of the retinoid-related orphan receptor gamma (ROR-gamma) signaling pathway (AID 1159521)
Summary of the method: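 RORγ antagonism is scored from reduced reporter luminescence in Tet-on CHO cells. Induction used 1 uM final doxycycline hyclate for 16 h at 37 C, following a 2 h compound exposure.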

[15] = qHTS assay to identify small molecule agonists of the AP-1 signaling pathway - cell viability counter screen (AID 1159525; calls by dose curve; further: nearly all actives have a fitted effect of over 55% in size)
Summary of the method: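 Each titration point was normalised to DMSO and tetra n-octyl ammonium bromide controls. The read was Cell Titer Glo luminescence after 30 min at RT, following 5 h compound exposure of ME-180 AP-1-bla cells at 37 °C.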

[16] = qHTS assay to identify small molecule agonists of the AP-1 signaling pathway (AID 1159526; calls by dose curve)
[17] = target: Peroxisome proliferator-activated receptor delta (Homo sapiens) (UniProt Q03181); experiment: qHTS assay to identify small molecule antagonists of the peroxisome proliferator-activated receptor delta (PPARd) signaling pathway (AID 743215; active means well fitted inhibition curve with a large enough effect in the signal ratio in the repeat runs, not every such curve was filed as active; the % refers to the signal ratio;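 further: cells stimulated with agonist L165041 at 300 nM final during compound exposure; series mostly up to about 62 µM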)
Summary of the method: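 Agonist L165041 (300 nM final) added with compound to PPARd-bla HEK293H UAS-bla reporter cells; 17 h incubation at 37 C. Read-out: LiveBLAzer FRET substrate, 2 h at room temperature, fluorescence intensity.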

[18] = target: Vitamin D3 receptor (Homo sapiens) (UniProt P11473); experiment: qHTS assay to identify small molecule antagonists of the vitamin D receptor (VDR) signaling pathway (AID 743223; active means well fitted inhibition curve with a large enough effect in the signal ratio in the repeat runs, not every such curve was filed as active; the % refers to the signal ratio)
Summary of the method: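 Fluorescence from LiveBLAzer B/G FRET substrate, read after 2 h at room temperature, reflects beta-lactamase reporter activity in VDR-bla cells treated 16 h at 37C with compounds and agonist 1alpha,25-dihydroxyvitamin D3 (3 nM final).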

[19] = target: Bile acid receptor (Homo sapiens) (UniProt Q96RI1); experiment: qHTS assay to identify small molecule antagonists of the farnesoid-X-receptor (FXR) signaling pathway (AID 743217; active means well fitted inhibition curve with a large enough effect in the signal ratio in the repeat runs, not every such curve was filed as active; the % refers to the signal ratio)
Chain of Bile acid receptor (Homo sapiens) (Q96RI1 whole entry, looked up): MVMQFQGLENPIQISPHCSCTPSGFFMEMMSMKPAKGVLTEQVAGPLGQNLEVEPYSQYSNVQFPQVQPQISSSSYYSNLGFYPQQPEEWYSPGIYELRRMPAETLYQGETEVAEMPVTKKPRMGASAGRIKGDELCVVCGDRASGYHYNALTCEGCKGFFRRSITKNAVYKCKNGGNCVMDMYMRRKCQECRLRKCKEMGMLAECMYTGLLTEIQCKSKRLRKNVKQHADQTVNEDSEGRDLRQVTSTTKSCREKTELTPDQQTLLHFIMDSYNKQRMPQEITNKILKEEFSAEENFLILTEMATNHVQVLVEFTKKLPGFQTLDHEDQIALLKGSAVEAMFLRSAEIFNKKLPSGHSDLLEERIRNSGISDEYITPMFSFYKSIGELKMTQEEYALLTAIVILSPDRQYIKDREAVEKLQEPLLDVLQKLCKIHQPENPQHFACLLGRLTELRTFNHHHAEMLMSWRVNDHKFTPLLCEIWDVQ
Summary of the method: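 Antagonist mode: chenodeoxycholic acid at 50 uM final stimulates a UAS-driven beta-lactamase reporter in HEK 293T FXR-bla cells during 16 h, 37C compound exposure. Read-out is FRET substrate fluorescence after 2 h at room temperature.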

[20] = target: Bile acid receptor (Homo sapiens) (UniProt Q96RI1); experiment: qHTS assay to identify small molecule agonists of the farnesoid-X-receptor (FXR) signaling pathway (AID 743220; active means well fitted activation curve with a large enough effect in the signal ratio in the repeat runs, not every such curve was filed as active; the % refers to the signal ratio)
Summary of the method: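 FXR-UAS-bla HEK 293T cells carrying a UAS-driven beta-lactamase reporter were plated for 5 h at 37C/5% CO2, then exposed to DMSO-dissolved Tox21 10K compounds for 16 h at 37C. A LiveBLAzer B/G FRET substrate was loaded for 2 h at room temperature before fluorescence reading.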

Measured: Potency

COc1ccc(CCN(C)CCCC(C#N)(c2cc(OC)c(OC)c(OC)c2)C(C)C)cc1OC (configuration not stated)
inactive: [1] | [2] | [3] | [4] | [5] | [6] | [7] | [8] | [9] | [10] | [11] | [12] | [13] | [14] | [15] | [16]

CCSC(=O)N(CC(C)C)CC(C)C
inactive: [1] | [2] | [3] | [17] | [4] | [6] | [18] | [7] | [8] | [9] | [10] | [11] | [12] | [13] | [14] | [15] | [16]

O=C1NC(=O)[C@@]2(CCOc3ccc(F)cc32)N1
inactive: [1] | [2] | [3] | [4] | [5] | [6] | [18] | [8] | [9] | [10] | [11] | [12] | [13] | [14] | [15] | [16]

C[C@@H]1CCN(C(=O)[C@H](CCCN=C(N)N)NS(=O)(=O)c2cccc3c2NC[C@H](C)C3)[C@@H](C(=O)O)C1
inactive: [1] | [2] | [3] | [17] | [4] | [5] | [7] | [8] | [9] | [10] | [11] | [12] | [13] | [14] | [15] | [16]

NC(=O)c1ccc([N+](=O)[O-])cc1
inactive: [1] | [2] | [3] | [17] | [4] | [5] | [6] | [7] | [8] | [9] | [10] | [11] | [12] | [13] | [14] | [15] | [16]

CC(=O)OC/C=C(\C)CC/C=C(\C)CCC=C(C)C
inactive: [1] | [2] | [3] | [17] | [4] | [5] | [6] | [7] | [8] | [9] | [10] | [11] | [12] | [13] | [14] | [15] | [16]

Cc1[nH]c(=O)c(C#N)cc1-c1ccc2nccn2c1
inactive: [1] | [2] | [3] | [17] | [4] | [5] | [6] | [18] | [8] | [9] | [10] | [11] | [12] | [13] | [14] | [15] | [16]

O=c1cc(CO)occ1O
inactive: [1] | [2] | [3] | [17] | [4] | [5] | [6] | [18] | [7] | [8] | [9] | [10] | [11] | [12] | [13] | [14] | [15] | [16]

CC1=CC(C)C(C=O)CC1 (configuration not stated)
inactive: [1] | [2] | [3] | [4] | [5] | [6] | [7] | [8] | [9] | [10] | [11] | [12] | [13] | [14] | [15] | [16]

Nc1c2c(nc3ccccc13)CCCC2O (configuration not stated)
inactive: [1] | [2] | [3] | [17] | [4] | [5] | [7] | [8] | [9] | [10] | [11] | [12] | [13] | [14] | [15] | [16]

NC(=O)Nc1ccccc1
inactive: [1] | [2] | [3] | [4] | [5] | [6] | [7] | [8] | [9] | [10] | [11] | [12] | [13] | [14] | [15] | [16]

O=C(O)CCCc1ccccc1
inactive: [1] | [3] | [4] | [5] | [6] | [18] | [7] | [8] | [9] | [10] | [11] | [12] | [13] | [14] | [15] | [16]

CCc1ccc(O)c(OC)c1
inactive: [1] | [3] | [17] | [19] | [4] | [20] | [5] | [7] | [8] | [9] | [10] | [11] | [12] | [13] | [14] | [15] | [16]

CC(=O)c1ccccc1O
inactive: [1] | [3] | [19] | [4] | [20] | [5] | [6] | [18] | [7] | [8] | [9] | [10] | [11] | [12] | [13] | [14] | [15] | [16]

NS(=O)(=O)c1ccccc1Cl
inactive: [2] | [3] | [17] | [5] | [6] | [7] | [8] | [9] | [10] | [11] | [12] | [13] | [14] | [15] | [16]

CC1(C)CO[C@@H](CC(=O)O)CN1
inactive: [1] | [2] | [17] | [6] | [18] | [8] | [9] | [10] | [11] | [12] | [13] | [14] | [15] | [16]
